Pf Dd2 inh: P. falciparum Dd2 growth inhibitors, primary screen, SYBR Green fluorescence, single dose replicates. hit rate 2.3% among 94,000. activity change, % at 10 µM. 72 h; stronger effect = lower value; in the data active = activity change below about -80%; inconclusive = no clear call, values can overlap the other calls
C diff HTS: C. difficile growth inhibitors, primary screen, HTS; hit rate 0.25% among 86,000; growth activity, negative = inhibition, % at 16 µg/mL (by protocol); Clostridium difficile clinical isolate growth, OD600, 24 h; stronger effect = lower value;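 active = mean growth activity at or below -80% and every replicate also at or below -80%; inconclusive = mean at or below -80% but some replicate above -80%; inactive = mean growth activity above -80%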
T cruzi growth-1: T. cruzi intracellular proliferation inhibitors, primary screen, cell-based, beta-gal Tulahuen parasites, NIH3T3 host, luminescence | T. cruzi beta-gal in NIH3T3, GalScreen luminescence, 90 h | AID 624255, 2012 | inhibition, % at 8.34 µM | hit rate 5.9% among 77,000;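 active = mean inhibition above about 93%, with at least 55% of replicates each passing it, limit read from the data, passing the limit was not always enough; inconclusive = only one of those two conditions holds; inactive = neither condition holds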
T cruzi growth-2: T. cruzi intracellular proliferation inhibitors, confirmation, cell-based, NIH3T3 host, beta-gal parasite, luminescence, cherry-pick. AID 651739, 2012. T. cruzi beta-gal in NIH3T3, GalScreen luminescence, 90 h. inhibition, % at 8.35 µM. hit rate 72% among 5,600. shares compounds with T cruzi growth-1;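 active = mean replicate inhibition above about 95% and at least 55% of replicates individually reaching it, limit read from the data; inconclusive = only one of the two criteria is met; inactive = neither criterion is met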
T cruzi growth-3: inhibitors of intracellular T. cruzi replication, confirmation, NIH3T3 host cells, beta-gal parasites, cherry-pick, set 2. shares compounds with T cruzi growth-1. T. cruzi beta-gal in NIH3T3, GalScreen luminescence, 90 h. inhibition, % at 2.09 µM. hit rate 21% among 5,600;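 active = mean inhibition above about 95%, with at least 55% of replicates also reaching it, limit read from the data; inconclusive = meets just one of the two conditions; inactive = meets neither condition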
NIH3T3 tox: cytotoxicity in mouse NIH/3T3 fibroblasts, confirmation, cytotoxicity control for T. cruzi proliferation inhibitor project, cell-based, cherry-pick, single point; hit rate 14% among 5,600; shares compounds with T cruzi growth-1; cytotoxicity (signal decrease), % at 8.35 µM; NIH/3T3 viability, CellTiter-Glo ATP luminescence, 90 h;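 active = mean signal decrease across replicates above about 35% based on untreated-well scatter, with enough replicates individually passing, limit read from the data; inconclusive = no rule stated though some were filed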
3T3 cytotox 2: NIH/3T3 fibroblast cytotoxicity, confirmation, cytotoxicity control, cell-based, cherry-pick, single point, set 2. inhibition, % at 24.9 µM. hit rate 56% among 5,600. shares compounds with T cruzi growth-1. NIH/3T3 viability, CellTiter-Glo ATP luminescence, 90 h;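 active = mean loss of cell viability signal at or above a set limit, and enough replicates individually reaching it; inconclusive = meets only the mean limit or only the replicate share; inactive = meets neither condition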
Of the large screens only hits and unclear results are named; the others gave an inactive call (follow-up assays come after a bar, where shown); ! = not active in a repeat. Sampled rows, rich in hits. Any-hit rate of the full collection: about 6.7%.

C[C@H]1CCCCO[C@@H](CN(C)Cc2ccc(C(F)(F)F)cc2)[C@@H](C)CN([C@@H](C)CO)C(=O)c2cc(NC(=O)Nc3ccc(F)cc3)ccc2O1	none (no result: C diff HTS)
C[C@@H]1CN([C@H](C)CO)S(=O)(=O)c2ccc(-c3cncnc3)cc2O[C@H]1CN(C)Cc1cncnc1	none
C[C@H](CO)N1C[C@H](C)[C@@H](CN(C)Cc2ccc(C(=O)O)cc2)OCCCC[C@H](C)Oc2ccc(NS(=O)(=O)c3ccc(Cl)cc3)cc2C1=O	none
C[C@@H]1CCCCO[C@@H](CN(C)S(=O)(=O)c2ccccc2)[C@@H](C)CN([C@H](C)CO)C(=O)c2cc(NC(=O)Nc3ccc4c(c3)OCO4)ccc2O1	none
COc1ccc2c3c(n(C)c2c1)[C@@H](CO)N(C(=O)NC(C)C)CC31CN(Cc2nccs2)C1	none (no result: T cruzi growth-1)
C[C@@H]1CN([C@@H](C)CO)C(=O)c2cc(NC(=O)C3CCCCC3)ccc2O[C@@H](C)CCCCO[C@@H]1CN(C)S(=O)(=O)c1ccc(Cl)cc1	Pf Dd2 inh -81, T cruzi growth-1 inconclusive | T cruzi growth-2 105 | T cruzi growth-3 inactive | NIH3T3 tox inactive | 3T3 cytotox 2 inactive
Cc1ccc(S(=O)(=O)Nc2ccc3c(c2)C(=O)N([C@H](C)CO)C[C@H](C)[C@@H](CN(C)S(=O)(=O)c2ccc(F)cc2)OCCCC[C@@H](C)O3)cc1	none (no result: T cruzi growth-1)
C[C@H](CO)N1C[C@H](C)[C@@H](CN(C)C)Oc2ncc(C#Cc3ccccc3F)cc2C1=O	none
C[C@@H]1CCCCO[C@@H](CN(C)CC2CC2)[C@@H](C)CN([C@H](C)CO)C(=O)c2cc(NC(=O)CCCCCC(=O)Nc3ccccc3N)ccc2O1	none (no result: T cruzi growth-1)
COc1cccc(NC(=O)N(C)C[C@H]2Oc3cc(-c4ccccc4OC)ccc3S(=O)(=O)N([C@H](C)CO)C[C@@H]2C)c1	none (no result: T cruzi growth-1)
COc1ccc2c3c(n(C)c2c1)[C@@H](CO)NCC31CN(C(=O)Nc2ccc(F)cc2F)C1	none (no result: T cruzi growth-1)
CCN1[C@@H]2c3ccc(C4=CCCCC4)c(=O)n3C[C@@H]2[C@@H](CO)[C@@H]1C(=O)NC1Cc2ccccc2C1	T cruzi growth-1 105.2 | T cruzi growth-2 105.8 | T cruzi growth-3 inactive | NIH3T3 tox inactive | 3T3 cytotox 2 41.3
CS(=O)(=O)N1[C@H](C#N)[C@@H](c2ccccc2-c2ccc(F)cc2)[C@@H]1CO	none (no result: T cruzi growth-1)
CN1CCN(C(=O)C[C@@H]2C[C@@H]3c4cc(NC(=O)Nc5ccc(C(F)(F)F)cc5)ccc4O[C@@H]3[C@H](CO)O2)CC1	none
CC(C)CC#Cc1ccc2c(c1)O[C@@H](CN(C)C(=O)c1cnccn1)[C@@H](C)CN([C@H](C)CO)S2(=O)=O	none (no result: T cruzi growth-1)
CC(C)C#Cc1ccc2c(c1)O[C@@H](CN(C)Cc1ccccc1)[C@H](C)CN([C@H](C)CO)S2(=O)=O	none
CCCN(C)C[C@H]1Oc2cc(C#CC3CCCCC3)ccc2S(=O)(=O)N([C@@H](C)CO)C[C@@H]1C	none
C[C@H](CO)N1C[C@H](C)[C@H](CN(C)CC2CC2)Oc2ccc(NS(=O)(=O)c3ccc(Cl)cc3)cc2C1=O	none
C[C@@H]1CCCCO[C@H](CN(C)S(=O)(=O)c2cccs2)[C@H](C)CN([C@@H](C)CO)C(=O)c2cc(NS(=O)(=O)c3cn(C)cn3)ccc2O1	none (no result: T cruzi growth-1)
C[C@@H]1CN([C@@H](C)CO)C(=O)c2cc(NS(C)(=O)=O)ccc2O[C@@H](C)CCCCO[C@@H]1CN(C)C(=O)Nc1ccc(C(F)(F)F)cc1	none (no result: T cruzi growth-1)
CCCNC(=O)[C@H]1[C@H](CO)[C@H]2Cn3c(cccc3=O)[C@@H]1N2C(=O)Nc1cc(F)ccc1F	T cruzi growth-1 101 | T cruzi growth-2 inconclusive | T cruzi growth-3 inactive | NIH3T3 tox inactive | 3T3 cytotox 2 inactive
C[C@@H]1CN([C@@H](C)CO)C(=O)c2cc(NS(=O)(=O)c3ccc(Cl)cc3)ccc2O[C@@H](C)CCCCO[C@H]1CN(C)CC1CC1	T cruzi growth-1 105.6 | T cruzi growth-2 107.0 | T cruzi growth-3 inactive | NIH3T3 tox inactive | 3T3 cytotox 2 inactive
C[C@@H]1CCCCO[C@H](CN(C)C(=O)Nc2ccc3c(c2)OCO3)[C@@H](C)CN([C@@H](C)CO)C(=O)c2cc(NC(=O)Cc3ccccc3)ccc2O1	none
CN(C)C(=O)c1cccc(-c2ccc([C@H]3[C@H](CO)N4CCCCN(C(=O)C5CCCC5)C[C@@H]34)cc2)c1	T cruzi growth-1 inconclusive | T cruzi growth-2 99 | T cruzi growth-3 inactive | NIH3T3 tox inactive | 3T3 cytotox 2 inactive
OC[C@@H]1[C@H](c2ccc(C#CC3(O)CCCC3)cc2)[C@H]2CN(Cc3cccnc3)CCCCN12	T cruzi growth-1 119.6 | T cruzi growth-2 107.4 | T cruzi growth-3 inactive | NIH3T3 tox inactive | 3T3 cytotox 2 31.7
C[C@@H]1CCCCO[C@H](CN(C)Cc2ccc3c(c2)OCO3)[C@H](C)CN([C@@H](C)CO)C(=O)c2cc(NC(=O)Nc3ccc(F)cc3)ccc2O1	T cruzi growth-1 105.3 | T cruzi growth-2 105.4 | T cruzi growth-3 102.8 | NIH3T3 tox inactive | 3T3 cytotox 2 103.9
O=C(C[C@@H]1C[C@@H]2c3cc(NC(=O)Nc4ccc(C(F)(F)F)cc4)ccc3O[C@@H]2[C@H](CO)O1)NCc1cc(F)ccc1F	none
C[C@@H]1CN([C@@H](C)CO)C(=O)CCCn2nncc2CO[C@@H]1CN(C)C(=O)NC1CCCC1	T cruzi growth-1 inconclusive | T cruzi growth-2 inactive | T cruzi growth-3 inactive | NIH3T3 tox inactive | 3T3 cytotox 2 inactive
CN1c2ccc(-c3ccccc3)cc2[C@H]2[C@H](CCN2C(=O)c2ccncc2)[C@H]1CO	T cruzi growth-1 103 | T cruzi growth-2 107 | T cruzi growth-3 inactive | NIH3T3 tox inactive | 3T3 cytotox 2 inactive
CN(C)C(=O)C[C@@H]1C[C@H]2c3cc(NS(=O)(=O)c4ccccc4)ccc3O[C@H]2[C@H](CO)O1	none
C[C@@H]1CCCCO[C@H](CN(C)C(=O)NC2CCCCC2)[C@@H](C)CN([C@@H](C)CO)C(=O)c2cc(NS(=O)(=O)c3ccccc3)ccc2O1	none
COc1ccc(NC(=O)N(C)C[C@H]2OCCCC[C@@H](C)Oc3ccc(N(C)C)cc3C(=O)N([C@H](C)CO)C[C@@H]2C)cc1	T cruzi growth-1 105! | T cruzi growth-2 inactive | T cruzi growth-3 inactive | NIH3T3 tox inactive | 3T3 cytotox 2 34
C[C@H]1CN([C@@H](C)CO)C(=O)c2cc(NS(C)(=O)=O)ccc2O[C@@H]1CN(C)S(=O)(=O)c1cccs1	none (no result: C diff HTS)
O=C(c1cnccn1)N1CC[C@@H]2[C@@H](CO)Nc3ccc(-c4ccccc4F)cc3[C@@H]21	none
Cc1noc(C)c1NC(=O)N(C)C[C@@H]1Oc2c(NS(=O)(=O)c3ccc(Cl)cc3)cccc2C(=O)N([C@H](C)CO)C[C@H]1C	none
C[C@H]1CN([C@@H](C)CO)S(=O)(=O)c2ccc(C#CC3CC3)cc2O[C@@H]1CN(C)Cc1ccccc1F	T cruzi growth-1 112 | T cruzi growth-2 97 | T cruzi growth-3 117 | NIH3T3 tox inactive | 3T3 cytotox 2 104
O=C(C[C@H]1C[C@H]2c3cc(NS(=O)(=O)c4ccc(F)cc4)ccc3O[C@H]2[C@H](CO)O1)N1CCc2ccccc2C1	T cruzi growth-1 110 | T cruzi growth-2 inactive | T cruzi growth-3 inactive | NIH3T3 tox inactive | 3T3 cytotox 2 inactive

Assay outcomes: PubChem, Broad Institute
